Assay results as given in PubChem BioAssay (NCATS).
The source made the active and inactive calls. The call rests on the fitted dose curve; in most records, active means well fitted activation curve with a large enough effect; inconclusive means small, poorly fitted or top-dose-only effect; inactive means flat fitted curve, though single readings scatter.

assay: Confirmation and Secondary Assay for Modulators of Hemoglobin Beta Chain Splicing at IVS2 654 locus (AID 910); conditions: HeLa EGFP-654 splicing reporter, GFP fluorescence, 48 h; series mostly up to 46.1 µM; activation (splicing correction): at the top concentration;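 further: HeLa cells stably carrying EGFP split by mutant beta-globin IVS2-654 intron; % of control where 0% means no effect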
Source text: NIH Chemical Genomics Center [NCGC] NIH Molecular Libraries Screening Centers Network [MLSCN] MLSCN Grant: 1 X01 MH080684-01 PI Name: Dr. Ryszard Kole NCGC Assay Overview: Modulation of Alternative Splicing as Therapy Abnormal splicing is associated with a number of diseases, including cancer and genetic diseases such as cystic fibrosis, muscular dystrophy and beta-thalassemia. Alteration of disease associated splicing patterns provides a promising target for treatment. […] Mutations in the second intron of the b-globin gene at positions 654 or 705 are clinically relevant and cause mis-splicing which results in an out of frame gene product. […] EGFP-654 HeLa Cells as screen system. HeLa cell lines were stably transfected with a construct in which the EGFP (enhanced green fluorescent protein) cDNA was interrupted by the second intron of the beta-globin gene (IVS2-654). The ISV2 intron contains mutations which cause mis-splicing of EGFP and premature termination of EGFP which results in a nonfluorescent protein product. […] Expression of the transgene was driven by the CMV promoter. We concluded that a low molecular weight compound, which restored correct splicing of intron 2 would also generate functional EGFP protein, resulting in a fluorescent signal. Thus, the HeLa cells that express the EGFP-654 construct can be used for high throughput screening of a chemical library.
NCGC Assay Protocol Summary: Confirmatory Screening. Freshly thawed HeLa EGFP-654 cells were seeded in 5 ul of optimem media (Invitrogen) containing 2 % fetal calf serum (Hyclone) and 1x penicillin/streptomycin (Invitrogen) at a concentration of 500 cells per well in 1536-well plates. Cells were incubated overnight at 37C in 5% CO2. The next day, cells were treated with DMSO, 500 nM antisense ISV2 654 PNA control oligo, or library compound and allowed to grow at 37C in 5% CO2 for 2 days. The PNA oligo blocked the mutation site in the intron and allowed proper (wild type) splicing to occur, resulting in full length EGFP expression and also allowed for optimization of the assay parameters. Plates were read in the Acumen Explorer (TTP Labtech) using 488 nm laser excitation and 500-520 nm emission PMT filter in a 1 x 8 uM capture mode. Fluorescnet objects ranging in size from 5 to 250 uM were measured and the total peak GFP intensity for each well was used for data analysis. Keywords: Thalassemia, beta-thalassemia, beta-globin, EGFP, ISV2 654, ISV2 705, SSO, PNA, antisense, splicing, MLSMR, MLSCN, NIH Roadmap, qHTS, NCGC

Activation (splicing correction), inactive:
C=CC(C1=CC(=O)C(OC)=CC1=O)c1ccc(OC)cc1 (stereo not given) 1.26% [at 38.3 µM], NC(=O)c1cc[n+](CC2=C(C(=O)O)N3C(=O)C(NC(=O)C(c4ccccc4)S(=O)(=O)[O-])C3SC2)cc1 (stereo not given) 10.4%, CC(=O)OCC(=O)[C@@]1(O)CCC2C3CCC4=CC(=O)CC[C@]4(C)C3C(=O)C[C@]21C (stereo not given in full) 0.495%, Cc1cc(O)c(C)c(O)c1C(=O)O 0.972%, COc1cc2c(cc1OC)C1C(=O)c3c(cc4c(c3O)C=CC(C)(C)O4)OC1CO2 (stereo not given) -2.22% [at 38.3 µM], O=C1C=CC(=C(c2ccc(O)cc2)c2ccc(O)cc2)C=C1 -2.8%, O=c1c(-c2ccc(O)cc2)coc2c(C3OC(CO)C(O)C(O)C3O)c(O)ccc12 (stereo not given) 0.573%, COc1ccc2c3c1OC1CC(O)C=C[C@@]31CCN(C)C2 (stereo not given in full) 7.17%, CC1O[C@@H](O[C@@H]2C(O)C[C@H](O[C@@H]3C(O)C[C@@H](OC4CC[C@@]5(C)C6CC[C@]7(C)C(C8=CC(=O)OC8)CC[C@@]7(O)C6CC[C@@H]5C4)OC3C)OC2C)CC(O)[C@H]1O (stereo not given in full) -5.32%, NCC1O[C@H](O[C@@H]2C(O)[C@H](O[C@H]3OC(CO)C(O)C(N)C3O)[C@@H](N)C[C@H]2N)[C@@H](N)CC1O (stereo not given in full) 3.77%, CC1/C=C/C=C/C=C/C=C/C=C/C=C/C=C/C(OC2OC(C)C(O)C(N)C2O)CC2O[C@@](O)(CC(O)CC(O)C(O)CCC(O)CC(O)CC(=O)OC(C)[C@H](C)C1O)CC(O)C2C(=O)O (stereo not given in full) 2.19%, CSCCC(N)C(=O)NC(CC(C)C)C(=O)NC(Cc1ccccc1)C(=O)O (stereo not given) -0.105% [at 38.3 µM], CC(=O)OC1CCC2(C)C3=C(CCC2C1(C)C)[C@@]1(C)CCC(C(C)CCC=C(C)C)[C@@]1(C)CC3 (stereo not given in full) 2.59%, NC(Cc1cnc[nH]1)C(=O)Nc1ccc2ccccc2c1 (stereo not given) 1.56% [at 38.3 µM], COc1cc2ccc(=O)oc2c(OC)c1OC 5.07%, Cn1c(=O)[nH]c(=O)c2[nH]cnc21 6.91%, O=C1C=CC2=C3c4cc(O)c(O)cc4C[C@]3(O)COC2=C1 -7.13%, COC(=O)CC1[C@@]2(C)C[C@@]34OC5(C)OC6(CC[C@@]7(C)C(c8ccoc8)OC(=O)C(C(C)=O)C7[C@]6(O5)C(O)[C@@]3(O)C2O)[C@]14C (stereo not given in full) 2.43% [at 38.3 µM], Nc1nc2c(ncn2C2CC(O)C(CO)O2)c(=O)[nH]1 (stereo not given) 0.882% [at 38.3 µM], CC1C(NC(=O)/C(=N/OC(C)(C)C(=O)O)c2csc(N)n2)C(=O)N1S(=O)(=O)O (stereo not given) 10.3%, COc1ccc(C2COc3c(ccc(O)c3OC)C2)c(OC)c1O (stereo not given) 5.54%, CO[C@@]1(NC(=O)Cc2cccs2)C(=O)N2C(C(=O)O)=C(COC(N)=O)CSC21 (stereo not given in full) 5.62%, COc1ccc2c(c1)OC/C(=C/c1ccc(OC)c(OC)c1)C2=O -0.93% [at 38.3 µM], COc1cc(OC)c2c(=O)c(-c3ccc4c(c3)OCO4)coc2c1 1.21% [at 38.3 µM], CC(C)(C)NCC(O)COc1cccc2c1CC(O)C(O)C2 (stereo not given) -2.52%, CN1C2CC(OC(=O)C(CO)c3ccccc3)C[C@@H]1[C@H]1OC21 (stereo not given in full) 3.6%, O=C1OC(C(O)CO)C(O)=C1O (stereo not given) 0.456%, CCC1OC(=O)C(C)[C@@H](O[C@H]2C[C@@](C)(OC)C(O)C(C)O2)C(C)[C@@H](O[C@@H]2OC(C)CC(N(C)C)C2O)[C@@](C)(O)CC(C)C2NC(COCCOC)O[C@H](C2C)[C@@]1(C)O (stereo not given in full) 0.0237%, NC1C(O)OC(CO)[C@@H](O)[C@@H]1O[C@H]1O[C@@H](C(=O)O)C(O)C(O)C1O (stereo not given in full) 0.0942% [at 38.3 µM], COc1cc(O)c(C(=O)/C=C/c2ccc(O)c(OC)c2)c(OC)c1 21.5%, COc1ccc(-c2cc(=O)c3c(OC(C)=O)cc(OC(C)=O)cc3o2)cc1 -8.15%, C=C1C([C@@]2(C)C(OC(C)=O)CC(=O)O[C@@](C)(COC(C)=O)C2CC(=O)OC)C(OC=O)C(OC(=O)C(O)C(C)CC)[C@]2(C)C(c3ccoc3)CC(=O)C12O (stereo not given in full) -1.22%, Nc1nc(=O)n(C2OC(CO)C(O)C2O)cc1Cl (stereo not given) 1.12% [at 38.3 µM], CC1c2cccc(O)c2C(O)=C2C(=O)[C@]3(O)C(O)=C(C(N)=O)C(=O)C(N(C)C)C3C(O)C21 (stereo not given in full) 2.67%, COc1ccc(-c2coc3c(OC)c(OC)cc(O)c3c2=O)cc1 2.77%, C[N+]1(C)C2CCC1CC(OC(=O)C(O)c1ccccc1)C2 (stereo not given) -0.36%, CC1(C)C(=O)C=C[C@@]2(C)C1C=C[C@@]1(C)C2CC[C@@]2(C)C(c3ccoc3)OC(=O)C3OC312 (stereo not given in full) -8.98%, O=C(O)c1cc2ccccc2[nH]1 8.07%, CS(C)(=O)=O 7.24%

outcome, inactive:
CNC(=O)Oc1ccc2c(c1)[C@@]1(C)CCN(C)C1N2C (stereo not given in full)
